Assay results taken from the supplement of paper PMC11172423.

Experiments:
[1] = test system: Falciformispora senegalensis CBS197.79; test: growth relative to untreated control; higher = less inhibition, active = 20 or less
Summary of the method: (§1)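 Hyphal fragments of M. mycetomatis MM55 or F. senegalensis CBS197.79 were suspended in colourless RPMI 1640 with L-glutamine and MOPS at 68–72% transmission at 660 nm. They were exposed in 96-well plates to compound at 100 or 25 µM for 7 days at 37 °C. Viability was read with MTS (2 h, 490 nm) or resazurin (600 nm). Growth is metabolic activity relative to the untreated growth control, both corrected with a medium-plus-dye blank.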

[2] = test system: Madurella mycetomatis MM55; test: as above
Summary of the method: as §1

Measured: growth

CC(C)(C)NCc1cc(Nc2ccnc3cc(Cl)ccc23)c2c(c1O)CCCC2
inactive: [1]; 25 µM 106% | [1]; 100 µM 101% | [2]; 25 µM 113% | [2]; 100 µM 95.1%

Cn1nc(-c2cccc(C#N)c2)c2cc(-c3n[nH]c(C4CCCN4)n3)ccc21 (configuration not stated)
inactive: [1]; 25 µM 98.7% | [1]; 100 µM 94.2% | [2]; 25 µM 92.7% | [2]; 100 µM 74.9%

CCN(CC)Cc1cc(Nc2ccnc3cc(Cl)ccc23)ccc1O
inactive: [1]; 25 µM 89.8% | [1]; 100 µM 88.3% | [2]; 25 µM 81.3% | [2]; 100 µM 43.4%

CCN(CC)CCOc1ccc(C(O)(Cc2ccc(Cl)cc2)c2ccc(C)cc2)cc1 (configuration not stated)
active: [1]; 25 µM 7.03% | [1]; 100 µM 8.2% | [2]; 25 µM 3.26% | [2]; 100 µM 3.33%

N#CC[C@H](C1CCCC1)n1cc(-c2ncnc3[nH]ccc23)cn1
inactive: [1]; 25 µM 110% | [1]; 100 µM 103% | [2]; 25 µM 76.6% | [2]; 100 µM 92.4%

COC(=O)N[C@H](C(=O)N1CCC[C@H]1c1ncc(-c2ccc(-c3ccc(-c4cnc([C@@H]5CCCN5C(=O)[C@@H](NC(=O)OC)C(C)C)[nH]4)cc3)cc2)[nH]1)C(C)C
inactive: [1]; 25 µM 114% | [1]; 100 µM 99.8% | [2]; 25 µM 82.5% | [2]; 100 µM 85.6%

Cn1cnc2c(F)c(Nc3ccc(Br)cc3Cl)c(C(=O)NOCCO)cc21
inactive: [1]; 25 µM 96.9% | [1]; 100 µM 103% | [2]; 25 µM 110% | [2]; 100 µM 86.3%

O=C(Nc1ncc([N+](=O)[O-])s1)c1ccccc1O
inactive: [1]; 25 µM 95.8% | [1]; 100 µM 100% | [2]; 25 µM 72.6% | [2]; 100 µM 91.8%
